Laboratory results reported in PubChem BioAssay AID504599 (National Center for Advancing Translational Sciences (NCATS), 2011).
Active and inactive are the calls of the source. The call rests on the fitted dose curve; in most records, active means well fitted inhibition curve with a large enough effect; inconclusive means small, poorly fitted or top-dose-only effect; inactive means flat fitted curve, though single readings scatter.

Assay: Quantitative high throughput screen for delayed death inhibitors of the malarial parasite plastid, 96 hour incubation.
Details: P. falciparum luciferase growth
Text: NIH Molecular Libraries Probe Production Network [MLPCN] NIH Chemical Genomics Center [NCGC] MLPCN Grant: R21 NS059500 Assay Provider: David Fidock and Eric Ekland, Columbia University The goal of this screen is to discover new antimalarial compounds that act by inhibiting the development of the apicoplast in the malarial parasite Plasmodium falciparum. The biochemical processes that make this organelle essential for erythrocytic stage parasites are not well understood. However, antibiotics, such as azithromycin and tetracycline, which target the apicoplast translational machinery, have a potent antimalarial effect. […] We have developed a cell-based assay that measures parasite growth based on the expression of an integrated copy of a firefly luciferase reporter. […] Growth inhibition is detected by a decrease in luciferase activity
Four microliters of culture medium (RPMI 1640 with 0.5% w/v Albumax (GIBCO), 24 mM sodium bicarbonate and 10 ug/mL gentamycin) were dispensed by a Multi-drop Combi into white solid 1536-well plates (Grenier) and 23 nL compound was added by a pin tool. […] Two microliters of luciferase detection reagent was added and luminescence was detected by a ViewLux (PerkinElmer) reader

SMILES	Potency
COc1ccc(COC[C@H](C)N2C[C@@H](C)[C@H](CN(C)S(=O)(=O)c3ccc(F)cc3)OCCCC[C@H](C)Oc3ccc(NC(=O)Nc4ccccc4)cc3C2=O)cc1	0.0025 µM (active)
COCCOC(=O)N(C)C[C@@H]1OCCCC[C@H](C)Oc2ccc(NC(=O)Nc3ccccc3)cc2C(=O)N([C@@H](C)CO)C[C@H]1C	17.9 µM (active)
